Compound activity as filed in PubChem BioAssay.
Sampled rows, rich in hits. Any-hit rate of the full collection: about 0.98%.
cardiac RTF act: cardiac RTF calcium sensitivity activators, primary screen, biochemical, IANBD-TnC fluorescence, EC20 calcium; IANBD-labeled TnC RTF fluorescence at EC20 calcium; 0% EC20 calcium, 100% full calcium; activation, % at 7.2 µM; AID 493008, 2010; hit rate 0.24% among 340,000; Troponin I, cardiac muscle (Homo sapiens) + Troponin T, cardiac muscle (Homo sapiens) + …;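 active = activation above the mean over all tested compounds plus 3 SD, cut at about 30% in these data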;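 also: rise in fluorescence read as greater calcium sensitivity of cardiac thin filaments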
C-LANA FP: inhibitors of KSHV C-LANA binding to DNA, primary screen, biochemical, fluorescence polarization, FAM-LBS DNA, MBP-C-LANA, single point | inhibition, % at 9 µM | Kaposi's sarcoma herpesvirus LANA C-terminal domain (residues 932-1162) DNA binding | AID 504423, 2011 | hit rate 0.078% among 340,000;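 active = highest replicate inhibition at or above 60% at 9 µM, even if other replicates fall short; inactive = all replicates below 60% inhibition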
LANA-H2B inh: blockers of LANA interaction with H2A/H2B – biochemical, FP readout, HTS, primary screen | cell-free LANA-H2A/H2B peptide, fluorescence polarization | inhibition, % (concentration not given with the values) | hit rate 0.6% among 320,000 | AID 2629, 2010; in the data active = inhibition mostly above about 10%, no sharp cut-off; inactive = mostly below about 6.7%
Keap1 Nrf2 FP: Keap1-Nrf2 protein-protein interaction inhibitors, primary screen, biochemical, fluorescence polarization, single point; inhibition, % at 9.4 µM; AID 504523, 2011; Keap1 Kelch-Nrf2 peptide fluorescence polarization, 1536-well; hit rate 0.15% among 340,000; in the data active = inhibition above about 12%; inconclusive = no clear call, values can overlap the other calls; inactive = below about 7.3%;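 also: human Keap1 Kelch domain with fluorescein labeled Nrf2 9mer peptide probe; higher means more block of Keap1 binding to Nrf2 peptide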
RTF Ca sens inh: cardiac RTF calcium sensitivity inhibitors, primary screen, biochemical, IANBD-TnC fluorescence, EC70 calcium; Troponin I, cardiac muscle (Homo sapiens) + Troponin T, cardiac muscle (Homo sapiens) + …; IANBD-labeled cardiac RTF, Ca2+ fluorescence; inhibition, % at 7.15 µM; hit rate 0.12% among 340,000;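 active = inhibition above the mean inhibition of all tested compounds plus 3 SD, cut at about 17% in these data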;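 also: assay run at fixed EC70 calcium of 1.6 mM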
Of the large screens only hits and unclear results are named; the others gave an inactive call.

O=C1/C(=C/c2ccccc2)CCCc2ccccc21	none
O=C(CN1C(=O)NC2(CCCC2)C1=O)Nc1ccc(F)cc1	none
CCN(CC)c1ccc(S(=O)(=O)N2CCCCC2)cc1NC(=O)C1CCC1	LANA-H2B inh 71
COc1ccc(-c2noc(C3CCCN(C(=O)Nc4ccccc4F)C3)n2)cc1 (configuration not stated)	none
O=C(NCCc1nc2ccccc2[nH]1)/C(=C/c1ccco1)NC(=O)c1ccc(Br)cc1	none
O=C(O)CCNc1cc(N2CCN(C(=O)c3ccco3)CC2)c2noc3c2c1C(=O)c1ccccc1-3	cardiac RTF act 138.8
CC(=O)c1cccc(OCC(=O)N(Cc2ccco2)c2c(N)n(Cc3ccccc3)c(=O)[nH]c2=O)c1	none
Cc1ccc(N=Nc2[nH]c3ccccc3c2O)cc1	cardiac RTF act 36
O=C1S/C(=C\c2ccc(N3CCOCC3)o2)C(=O)N1c1ccccc1	cardiac RTF act 45.0
COc1cccc(C(=O)Nc2ccc(NC(C)=O)cc2)c1	LANA-H2B inh 41.0
CC(NC(=O)c1cccc(S(=O)(=O)N2CCc3ccccc32)c1)c1ccco1 (configuration not stated)	LANA-H2B inh 135
O=C(O)c1cccc(CN2C(=O)c3ccccc3C2=O)c1	none
CC(C)NC(=O)CSc1ccccc1C(=O)N1CCN(S(=O)(=O)/C=C/c2ccccc2)CC1	LANA-H2B inh 17.2
Cc1ccsc1CN(C)CC(=O)NCC(=O)Nc1ccc(F)cc1	none
CCCN1C=CC(=CC=C(C#N)C#N)C=C1	cardiac RTF act 42
O=C(c1ccco1)N1CCN(c2ncnc3c(-c4ccc(Cl)cc4)nsc23)CC1	none
CCOc1ccc(C(=O)NCC(=O)N2CC=C(c3ccccc3)CC2)cc1OCC	none
Cc1cc(C)c(NC(=O)c2cc(C(=O)O)ccc2C(=O)O)c([N+](=O)[O-])c1	LANA-H2B inh 12.0
COc1ccc(C(CNC(=O)c2ccc(S(=O)(=O)N3CCCC3)cc2)N(C)C)cc1OC (configuration not stated)	none
Cc1ccc(N=Nc2c(O)[nH]c3ccc(F)cc23)cc1	cardiac RTF act 75
Cc1ccc2c(c1)nnn2C1CCN(S(=O)(=O)c2ccc(C(=O)N3C(C)CCCC3C)cc2)CC1 (configuration not stated)	none
Cn1c(SSc2ccc(-c3cccnc3)n2C)ccc1-c1cccnc1	none (no result: LANA-H2B inh)
CCN(c1ccc(N=Cc2c(O)n(Cc3ccc(OC)cc3)c(=O)c3ccccc23)cc1)C(C)C	cardiac RTF act 418.1 (no result: LANA-H2B inh)
Cc1ccc(S(=O)(=O)N2CC(O)CC2C(=O)OCC(=O)Nc2ccc([N+](=O)[O-])cc2C(F)(F)F)cc1C (configuration not stated)	none
O=c1oc2c(O)cccc2cc1-c1nc2ccccc2[nH]1	cardiac RTF act 153
Cc1cccc(CC2CC(=O)N(c3ccc(C)cc3Br)C2=O)c1 (configuration not stated)	LANA-H2B inh 25.6
CSC1=NSC2=NC(=O)/C(=C\c3ccc(OC(=O)c4ccco4)cc3)C(=N)N12	none
c1nnc(NC2=NCCC2)s1	none
NC(=O)NC(CC(=O)NCCCc1ccccc1)c1ccccc1Cl (configuration not stated)	none
O=C(c1ccc(=O)oc1)N1CCCc2ccccc21	C-LANA FP 79
COc1cccc(CNC(=O)CC(NC(=O)c2ccccc2)c2ccccc2)c1 (configuration not stated)	LANA-H2B inh 32
C=C(C)C(=O)Nc1cccc(C2=NOC3(C2)C[C@@H](C(N)=O)N(C(=O)/C(C)=C/C)C3)c1 (some centres not stated)	C-LANA FP 85
Cc1cc(C)nc(SCCCNCc2ccc(Br)cc2)n1	cardiac RTF act 32
COC(=O)Cn1c(=O)c(=O)n(CC(=O)OC)c2ccccc21	none
Cc1ccc(CNCCCSc2nc(C)cc(C)n2)cc1	none
Cc1ccc[n+](-c2nc([O-])sc2C=O)c1	cardiac RTF act 94.0, C-LANA FP 83.2, LANA-H2B inh 29.3, Keap1 Nrf2 FP 62.7
CCOc1ccccc1C1NC(=O)c2ccccc2O1 (configuration not stated)	none
Fc1ccc(Oc2nc(-c3ccccc3)nnc2C(F)(F)F)cc1	LANA-H2B inh 10.1
CCCC(=O)n1nc(-c2ccc(Cl)cc2)nc1SC	C-LANA FP 78
CN1C(=O)C(C)(C)c2cc(S(=O)(=O)N3CCN(c4ccccc4)CC3)ccc21	none
CN1C(=CC=C2C=C(I)C(=O)C(I)=C2)C(C)(C)c2ccccc21	cardiac RTF act 92 (no result: LANA-H2B inh)
COc1ccc(NC(=O)CSc2nc3sc(C)cc3c(=O)n2C)c(OC)c1	LANA-H2B inh 16
COc1cc(/C=C/C(=O)N2CCCC2)cc(OC)c1OC	LANA-H2B inh 9.1
O=C(Nc1ccccc1[N+](=O)[O-])C1COc2ccccc2O1 (configuration not stated)	none
O=C(O)c1ccc2c(c1)C1C=CCC1C(c1ccncc1)N2 (configuration not stated)	none
C=C1c2cccc(O)c2C(O)=C2C(=O)[C@]3(O)C(O)=C(C(N)=O)C(=O)[C@@H](N(C)C)[C@@H]3[C@@H](O)[C@H]12	C-LANA FP 75
COc1ccc(Cl)cc1C(=O)NNC(=O)CSc1nncn1C	none
CCCCc1c(O)c2ccccc2n(CCCC)c1=O	LANA-H2B inh 14.3
COc1ccc(NC(=O)CSc2nc3c([nH]c4ccccc43)c(=O)n2C)cc1	LANA-H2B inh 11
CC1C2CC(C(CN(C)C)/C2=N/O)C1(C)C (configuration not stated)	LANA-H2B inh 66.5
Cc1c(N)cccc1N	LANA-H2B inh 123
Cc1ccc(S(=O)(=O)NCCNS(=O)(=O)c2ccc(C)cc2)cc1	LANA-H2B inh 19
COc1ccc(S(=O)(=O)NCC(c2cccnc2)N2CCN(Cc3ccccc3)CC2)cc1 (configuration not stated)	none
CCOc1ccc(S(=O)(=O)N2CCC(C(=O)Nc3cc(S(C)(=O)=O)ccc3Cl)CC2)cc1	none
CC(C)CNS(=O)(=O)c1ccc(S(=O)(=O)N2CCC3(CC2)OCCO3)cc1	none
NNc1ncnc2c1cnn2-c1ccccc1	LANA-H2B inh 26
N#Cc1ccc(Oc2ccc(C#N)c(C#N)c2)cc1C#N	none (no result: LANA-H2B inh)
Cc1ccc(C(=O)NCC(=O)N2CCN(c3ncccn3)CC2)s1	LANA-H2B inh 17.5
CC(=O)N1CCN(CCS(=O)(=O)c2ccc(Br)cc2)CC1	none
COc1ccccc1NC(=O)C(=O)N/N=C(\C)CC(=O)Nc1ccccn1	LANA-H2B inh 24
COC(=O)c1ccc(C(=O)OC)c(NC(=O)COC(=O)C2CCCCC2)c1	none
O=C(CSc1ncnc2ccccc12)N1CCNC1=O	none
COCc1nnc(NC(=O)CCN2C(=O)c3ccccc3C2=O)s1	LANA-H2B inh 16
COc1ccc(C2C(C(=O)N3CCN(C)CC3)c3cc(OC)c(OC)cc3C(=O)N2C)cc1 (configuration not stated)	LANA-H2B inh active
